# The full list was thinned out, with hits kept by preference.
# Methyltransferases: Primary Screen for Target Class Profiling of Small Molecule Inhibitors of Methyltransferases; 3.9% of 25,000 active; AID 1745853, 2022; calls only at 40 µM; purified enzyme, MTase-Glo SAH luminescence; hits give low values; call rule not given here
#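 Each enzyme was assayed with SAM and its substrate. SAH formation detected by MTase-Glo luminescence; single-point 40 uM screen[…].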
# MTase-Glo counter: Counterscreen for Target Class Profiling of Small Molecule Inhibitors of Methyltransferases | MTase-Glo coupled enzymes, SAH conversion luminescence, no MTase | 6% of 180 active | Potency, µM (doses to about 57.3 µM), for inactives: top-dose activity change, negative = inhibition, hits mostly inhibitors | shares compounds with Methyltransferases | AID 1745851, 2022; active = well fitted inhibition curve with a large enough effect; also: potency is read from the fitted curve at half-maximal effect
# The depositor's hits bear a star; i = inactive; + = active, no number; ! = a repeat was not active; [ ] = dose if it differs, or a comment. % is scaled to controls: 0 for no effect and ±100 for the full control effect.
SMILES,Methyltransferases,others
CN(CCc1nc2ccc(Cl)cc2[nH]1)c1cc(C2CC(O)C2)nc(N)n1 (centres undefined),+,MTase-Glo counter=-4%
Cc1ccc(NC(=O)CSc2nnc3n(CCc4ccccc4)c(=O)c4ccccc4n23)cc1,i,
Cc1ccc(NC(=O)N2CCn3cccc3C2C(C)C)c(Cl)c1 (centres undefined),i,
CCC(C)NC(=O)c1ccc2c(=O)n(C)c3nn(CC(=O)Nc4ccccc4Cl)c(=O)n3c2c1 (centres undefined),i,
CN1CCN(c2ncnc3sc4c(c23)CCNC4)CC1,+,MTase-Glo counter=15µM*
Cn1c(=O)c2[nH]cnc2n(C)c1=O,i,
COc1ccc(OC)c(S(=O)(=O)N2CCc3nc(-c4ccccc4)[nH]c3C2)c1,i,
Fc1cccc(-c2nnn3c2nc(NCC2CCCO2)c2cc(Cl)ccc23)c1 (centres undefined),i,
Cc1ccc(-c2n[nH]n3c2nc(=O)c2ccc(C(=O)NC4CCCCC4)cc23)cc1,i,
COc1ccc(CN2C(=O)c3ccc(-c4ccco4)n3CC2(C)C(=O)NC2CCCCCCC2)cc1 (centres undefined),i,
Cn1c(=O)n(C)c2cc(S(=O)(=O)Nc3ccccc3)c(Cl)cc21,i,
COc1ccc(O)c(CN2CCCC(Nc3ccc(F)cc3)C2)c1 (centres undefined),i,
O=C(Nc1ccc2c(N3CCOCC3)ncnc2c1)c1cccc(Cl)c1,+,MTase-Glo counter=-1%
C1=C(c2nc(-c3ccncc3)cc3c2ccn3Cc2cccnc2)CCOC1,+,MTase-Glo counter=1%[85.7 µM]
Cc1cc2c(cc3n2CC(C)(C(=O)NC2CCCCCC2)N(CCN2CCOCC2)C3=O)o1 (centres undefined),i,
Cc1cc(-c2nc3ccncc3[nH]2)c(C)[nH]1,+,MTase-Glo counter=-3%[114 µM]
CCCN1C(=O)c2c(C(=O)NCCC3=CCCCC3)ncn2CC1(C)C(=O)NCc1ccc(OC)cc1 (centres undefined),i,
COCc1nc2nc(-c3ccccc3)c(-c3ccc(O)c(F)c3)cc2n1C,+,MTase-Glo counter=-6%[85.7 µM]
COc1cccc(N2CCN(C(=O)CCC[C@@H]3[C@H]4CCCN5CCC[C@@H](CN3C)[C@@H]45)CC2)c1,i,
COc1ccc(S(=O)(=O)N2CCCCC2c2nc(C3CC3)n[nH]2)cc1 (centres undefined),i,
CC(=O)O[C@H]1C[C@@H](O)C(C)(C)C2C[C@@H](OC(C)=O)[C@]3(C)C(CC[C@@]4(C)[C@H](c5ccoc5)OC(=O)[C@H]5O[C@]543)[C@]21C (some centres undefined),i,
COC(=O)C1=CO[C@@H](O[C@@H]2O[C@H](CO)[C@@H](O)[C@H](O)[C@H]2O)[C@@H]2[C@@H](C(=O)OC)[C@@H](O)C(O)[C@H]12 (some centres undefined),i,
COc1ccc(-c2cc3n(n2)CC(C)(C(=O)NC2CCCCC2)N(Cc2ccccc2F)C3=O)cc1 (centres undefined),i,
COc1ccc(NC(=O)N2CCc3c2ccc2ccccc32)cc1N1CCN(C)CC1,i,
CCOC(=O)c1cc2n(n1)CC(C)(C(=O)NCCOC)N(c1cccc(F)c1)C2=O (centres undefined),i,
SMILES,Methyltransferases,others
Cc1ccc(CCNS(=O)(=O)c2ccc3[nH]c(=O)[nH]c3c2)cc1,i,
O=C(NCCCCCCNC(=O)c1cccnc1)c1cccnc1,i,
COc1ccc(CNC(=O)C2(C)Cn3cnc(C(=O)N4CCc5ccccc54)c3C(=O)N2C2CC2)cc1 (centres undefined),i,
COc1ccc(N2C(=O)c3cc4ccccc4n3CC2(C)C(=O)NCCC(C)C)c(OC)c1 (centres undefined),i,
CN(C)c1ccc(CNC(=O)CCCn2ccc3cc(S(=O)(=O)N4CCCC4)ccc32)cc1,i,
COC(=O)c1nc(NC(=O)Cn2nc3c(cc2=O)CCCC3)sc1C(C)C,+,MTase-Glo counter=-1%
CCCn1c(=O)c2ccc(C(=O)NC3CCCC3)cc2n2c(=O)n(CC(=O)NCc3ccc(C)cc3)nc12,i,
CCc1cc2c(cc3n2CC(C(=O)NC2CCCCC2)(c2ccccc2)N(Cc2ccccc2Cl)C3=O)s1 (centres undefined),i,
CC1(C(=O)NC2CCCCCC2)Cn2c(cc3sccc32)C(=O)N1Cc1cccc(Cl)c1 (centres undefined),i,
Cn1nccc1CN1CC2(C1)C(=O)Nc1ccccc12,i,
COc1ccccc1N1CCN(S(=O)(=O)c2cc3c(cc2Cl)n(C)c(=O)n3C)CC1,i,
CCOC(=O)c1cc2n(n1)CC(C)(C(=O)NCc1ccc(F)cc1)N(Cc1ccccc1F)C2=O (centres undefined),i,
O=C(c1ccc(C(F)(F)F)cc1)N1CCCC(C(=O)N2CCC(c3nc4ccncc4[nH]3)CC2)C1 (centres undefined),+,MTase-Glo counter=2%
O=C(Cn1nc2n(CCc3ccccc3)c(=O)c3ccccc3n2c1=O)c1cccc(Cl)c1,i,
CCCCOc1ccccc1-c1cc2n(n1)CC(C)(C(=O)NC1CCCCC1)N(CCCOC)C2=O (centres undefined),i,
CCc1ccc(CN2C(=O)c3ccc(-c4ccccc4)n3CC2(C)C(=O)NC2CCC(C)CC2)cc1 (centres undefined),i,
CCOc1ccc(N2C(=O)CSc3c(c4ccccc4n3C)C2C(=O)NCc2ccccc2OC)cc1 (centres undefined),i,
Cc1nn(C(=O)CCC(=O)N2CCC(Cc3nncn3CC3CC3)CC2)c2ccccc12,+,MTase-Glo counter=-1%
CCc1ccccc1N1C(=O)c2cc(C(C)(C)C)nn2CC1(C)C(=O)NCCC(C)C (centres undefined),i,
COc1cccc(N2C(=O)c3cc4ccccc4n3CC2(C)C(=O)NC2CCCC2)c1 (centres undefined),i,
Fc1cccc(-c2nnn3c2nc(NCc2ccc4c(c2)OCO4)c2cc(Cl)ccc23)c1,i,
Cc1nccn1CCC1CCN(c2nccc(-c3ccccn3)n2)CC1,+,MTase-Glo counter=4%
C=CC(=O)Nc1cccc(Oc2nc(Nc3ccc(N4CCN(C)CC4)cc3OC)ncc2Cl)c1,i,
COc1ccc(S(=O)(=O)N2CCCC(CN3CCC(C)CC3)CC2)cc1 (centres undefined),i,
CN1CCN(CCCN2C(=O)c3ccc(-c4ccco4)n3CC2(C)C(=O)NC2CCCC2)CC1 (centres undefined),i,
SMILES,Methyltransferases,others
Cn1nc(-c2ccc(C(F)(F)F)cc2)nc2c(=O)n(C)c(=O)nc1-2,+,
CCOc1ccc(C2c3cccn3-c3sc4c(c3CN2C(=O)Nc2ccc(C)cc2)CCCC4)cc1 (centres undefined),i,
CC1(C(=O)NC2CCCCCCC2)Cn2c(ccc2-c2ccco2)C(=O)N1Cc1ccccn1 (centres undefined),i,
O=C(NCC1CC1)C1CCc2ncc(-c3ccc(F)cc3)n2C1 (centres undefined),i,
Cc1ccccc1N1C(=O)c2cc3sccc3n2CC1(C)C(=O)NC1CCCCC1 (centres undefined),i,
COc1cc(C2Oc3c(O)cc(CCCO)cc3C2CO)ccc1O[C@H]1O[C@H](C)[C@@H](O)[C@H](O)[C@@H]1O (some centres undefined),i,
CCOC(=O)c1cc2n(n1)CC(C)(C(=O)NCc1ccccc1)N(c1cccc(Cl)c1C)C2=O (centres undefined),i,
C=C(C(=O)O)C1CC2=C(C)C(=O)CC2C(C)CC1O (centres undefined),i,
Cc1cnc(C2CCOCC2)n1C1CCCN(S(=O)(=O)c2ccccc2)C1 (centres undefined),i,
